CCHFV vOTU inh: blocks the CCHF virus ovarian tumor domain protease | inhibition, % at 11.5 µM | CCHFV vOTU protease, Pep-AMC fluorescence | hit rate 0.55% among 370,000; in the data active = inhibition above about 30%; also: 0% = vehicle wells with enzyme and 100% = no enzyme wells
DUSP3 inh: blocks human VHR1 dual specificity phosphatase | recombinant VHR phosphatase, pNPP absorbance | inhibition, % at 13.3 µM | hit rate 0.52% among 290,000; in the data active = inhibition above about 50%
Target sequence (P51452 whole entry, looked up): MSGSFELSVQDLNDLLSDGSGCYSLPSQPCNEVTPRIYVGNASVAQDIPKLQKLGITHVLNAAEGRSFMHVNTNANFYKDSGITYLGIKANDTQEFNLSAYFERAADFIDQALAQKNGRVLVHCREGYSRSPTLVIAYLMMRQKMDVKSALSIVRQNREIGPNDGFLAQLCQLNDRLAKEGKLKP
SARS 3CLpro inh: SARS-CoV 3CLpro protease inhibition; hit rate 0.14% among 290,000; inhibition, % at 6 µM; recombinant SARS-CoV 3CLpro, quenched FRET peptide cleavage; in the data active = inhibition above about 12%
PriA SSB inh: K. pneumoniae PriA-SSBct interaction inhibition; AID 1272365; AlphaScreen SSBct-PriA binding, biotinylated peptide; hit rate 0.6% among 430,000; inhibition, % at 33 µM; in the data active = inhibition mostly above about 37%, no sharp cut-off; inactive = mostly below about 20%;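 also: plate controls were negative control peptide for no effect and reference peptide for full effect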
RecA splice inh: blocks M. tuberculosis RecA intein splicing; P9WHJ3; cell-free RecA intein splicing, fluorescence; inhibition, % (test concentration not listed); AID 2221; hit rate 0.75% among 290,000; in the data active = inhibition above about 30%;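 also: 0% = vehicle wells and 100% = reference inhibitor control wells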
Numbers without * were called inactive; . = not tested or not shown; ! = not active in a repeat. This is a sample that favours compounds with a hit; in the whole collection about 1.7% have one here.

SMILES	CCHFV vOTU inh	DUSP3 inh	SARS 3CLpro inh	PriA SSB inh	RecA splice inh
CC(C(=O)N/N=C/c1ccc(N(C)C)c(Br)c1)N(c1ccccc1)S(C)(=O)=O (centres undefined)	16.3	50.3*	-1.2	.	.
COc1cccc(C(=O)NNC(=O)Cc2ccc(Cl)cc2)c1	-5.8	-3.8	4.8	-16.5	0.0
Cc1ccc(NC2=C(Cl)C(=O)OC2OC(=O)c2ccco2)cc1 (centres undefined)	-8.5	5.7	-2.9	2.3	-0.4
COc1ccccc1-n1cc(C(=O)NCC(=O)N2CCN(c3ccccc3)CC2)c2ccccc2c1=O	6.1	50.8*	1.6	-13.2	-0.9
O=C(NCc1ccc(F)cc1)N1CCN(c2cc(-n3cncn3)ncn2)CC1	.	.	.	-13.0	.
O=C(NCCn1nc(-c2ccc(Cl)cc2)ccc1=O)c1cccc(C(F)(F)F)c1	.	.	.	-2.0	.
NCCn1ncc2c(=O)n(Cc3ccc(Br)cc3)cnc21	.	.	.	-1.0	.
O=c1cccnn1CCCNS(=O)(=O)c1cc(C(F)(F)F)ccc1Cl	.	.	.	-17.0	.
CC(=O)Nc1ccc(CC(=O)N2CC[C@H](n3cc(-c4ccccc4)nn3)C2)cc1	.	.	.	-21.0	.
CC(C)Oc1ccc(C(=O)Nc2nnc(Cc3cccs3)o2)cc1	.	.	.	28.0	.
CC(C)C(C(=O)NCc1ccco1)N(Cc1ccco1)C(=O)CNS(=O)(=O)c1ccccc1 (centres undefined)	1.4	7.4	-0.3	5.7	3.3
Cc1ccc2sc(N(CCN(C)C)C(=O)c3ccc4ccccc4c3)nc2c1C	-1.1	5.5	5.1	45.2*!	2.8
CCc1ccc2nc(N(CCN(C)C)C(=O)c3ccc4ccccc4c3)sc2c1	.	21.1	-1.3	21.1	8.0
COc1ccccc1NC(=O)COC(=O)c1ccc2c(c1)OCCO2	-3.0	.	.	-20.8	.
NC(=O)C1CCN(c2ccc3cccc(O)c3n2)CC1	.	.	.	29.0	.
COc1ccc(CCNc2oc(Cc3cccc4ccccc34)nc2C#N)cc1OC	0.6	-5.1	3.2	43.4*	17.0
CCOCC(=O)NCCn1nc(C)cc1C	.	.	.	-16.0	.
COc1cccc(CNCc2ccc(OC)cc2OC)c1	4.9	55.7*	-1.1	-10.8	1.1
COc1ccc(CCC(=O)NC(C)c2ccccc2)cc1OC (centres undefined)	1.9	56.9*	-3.8	-21.4	0.0
O=C(Nc1nc2c(s1)COc1ccccc1-2)c1ccc(Br)s1	.	.	.	12.0	.
CCCOc1ccc2oc(=O)c3c(c2c1)CCCN3C(=O)CN1CCN(c2ncccn2)CC1	-0.2	55.6*	4.6	-8.6	3.6
Oc1ccc(/C=N/Nc2ccnc3cc(Cl)ccc23)cc1O	15.4	11.2	-7.6	.	-1.3
CCn1c(=O)cc(SCC(=O)NCc2ccccn2)c2ccccc21	-3.2	54.7*	4.0	8.3	-5.1
O=C(O)/C=C/C(=O)Nc1ccc(Oc2ccc(NC(=O)/C=C/C(=O)O)cc2)cc1	.	-2.2	1.6	.	8.0
O=C(NCCSc1ncc(-c2ccccc2)[nH]1)C(=O)Nc1ccccc1[N+](=O)[O-]	.	.	.	42.0*	.
SMILES	CCHFV vOTU inh	DUSP3 inh	SARS 3CLpro inh	PriA SSB inh	RecA splice inh
O=C(Cn1cccc1-c1nc(-c2ccc(F)c(Br)c2)no1)N1CCOCC1	.	.	.	8.0	.
O=[N+]([O-])c1ccc(Nc2c([N+](=O)[O-])ccc3c2=NC2(CCCCC2)N=3)cc1	.	.	.	90.0*	.
CSc1ncccc1C(=O)N1CCCCC1c1cc(C(N)=O)n[nH]1 (centres undefined)	.	.	.	27.0	.
CC(=O)Nc1ccc(C2=NNC(=Nc3cccc(S(=O)(=O)N(C)C)c3)SC2)cc1	.	15.1	8.6	53.1*	.
CC1CCCC(NC(=O)NC(=O)CCl)C1C (centres undefined)	2.7	2.6	7.3	-7.7	47.7*
Cc1ccc([N+](=O)[O-])cc1NC(=O)C(=O)NCc1ccc2c(c1)OCO2	.	.	.	-12.0	.
COc1ccc(NC(=O)C2Cc3ccc(Cl)cc3C(=O)O2)cc1 (centres undefined)	.	.	.	-4.0	.
COc1cc(NC(=O)CCc2nnc3ccc(N4CCN(C)CC4)nn23)cc(OC)c1	-6.8	52.1*	-6.0	-10.2	-0.3
COc1ccccc1N1CCN(C2CCCN(Cc3ccccc3OCCO)C2)CC1 (centres undefined)	-2.3	59.1*	-3.6	-6.9	0.8
CCC(=Cc1sc2ccccc2[n+]1CCCS(=O)(=O)[O-])C=C1Oc2ccc(OC)cc2N1C	.	.	.	0.8	.
O=C(Nc1nc(-c2cc(Cl)sc2Cl)cs1)c1ccc(Br)s1	-9.4	13.3	0.7	43.6*!	-1.4
O=C(NN=Cc1c(O)n(C2CCCCC2)c(=S)[nH]c1=O)c1ccccc1	.	.	.	13.0	.
CCn1nc(C)c(C2C(C#N)=C(N)Oc3n[nH]c(C)c32)c1C (centres undefined)	2.2	-2.2	0.3	-3.8	41.6*
Cc1ccc(-n2cc(C(=O)NC3CCN(Cc4ccccc4)CC3)nn2)cc1	.	.	.	-9.0	.
O=C(Oc1ccc(Br)cc1C(=S)N1CCCC1)c1ccccc1Cl	3.2	5.4	-3.4	-11.3	1.7
O=c1[nH]c(=O)n(-c2ccc(F)cc2)c(O)c1/C=C1\C=Nc2ccccc21	-7.9	19.7	5.1	.	0.3
COc1ccc(S(=O)(=O)NCCn2ccnc2-c2ncccn2)c(C)c1	.	.	.	81.0*	.
O=[N+]([O-])c1ccc(Sc2nnnn2-c2ccccc2)nc1	-0.9	27.2	3.9	1.8	57.9*
Cc1cc(/C=C(\C#N)C(=O)O)c(C)n1CC(C)C	3.3	21.9	4.1	2.4	.
Cc1ccccc1NC(=S)c1ccc2ccccc2n1	3.5	3.9	0.4	65.0*!	11.6
O=C(O)CCCCCN1C(=O)/C(=C/c2cn(-c3ccccc3)nc2-c2cccs2)SC1=S	-2.8	.	.	9.6	.
c1ccc(Nc2nc(-c3ccccn3)cs2)cc1	3.6	-9.6	-3.5	36.5	1.2
Cc1ccc(C23CCC(=O)N2CCN3)cc1 (centres undefined)	.	.	.	10.0	.
O=C(O)CCNc1cc(N2CCN(C(=O)c3ccco3)CC2)c2noc3c2c1C(=O)c1ccccc1-3	54.5*	25.9	-4.5	54.3*	21.1
CCOC(=O)c1ccc(Oc2c(C)oc3c4c(ccc3c2=O)OCN(C2CCS(=O)(=O)C2)C4)cc1 (centres undefined)	.	.	.	38.0*	.
SMILES	CCHFV vOTU inh	DUSP3 inh	SARS 3CLpro inh	PriA SSB inh	RecA splice inh
Fc1ccc(Nc2nc(N3CCCC3)nc(N3CCCC3)n2)cc1	.	.	.	-4.0	.
Cc1cccc(C)c1OCc1nnc(SCC(=O)Nc2ccc(N3CCOCC3)cc2)o1	-2.2	54.4*	-5.1	-18.0	-3.8
CCc1c(C)sc(NC(=O)Cn2nc(C)c([N+](=O)[O-])c2C)c1C(N)=O	-3.4	53.0*	0.6	0.8	.
O=C(CSc1ncc(-c2ccccc2)n1-c1ccccc1)NCc1ccco1	11.8	14.6	-4.7	52.2*	9.5
O=C(c1ccc(NS(=O)(=O)c2ccc(F)cc2)cc1)N1CCOCC1	33.1*	.	.	2.6	-2.5
N#Cc1cccnc1OC1CCN(C(=O)CCn2ccc(=O)[nH]c2=O)CC1	.	.	.	-4.0	.
COc1ccc(OC)c(S(=O)(=O)Nc2cccc3c(O)cccc23)c1	-6.5	.	.	10.1	-3.9
Cc1ccc(NC(=O)Cn2c(C)cc(C)c(-c3nc(-c4ccccc4)no3)c2=O)c(Br)c1	.	.	.	-2.0	.
CC1CCCCC1NC(=O)NC(=O)COC(=O)c1nccnc1N (centres undefined)	-142.3	.	.	0.9	.
CC(C)Cc1cc(C(=O)NCc2ccco2)no1	0.9	2.9	5.3	95.5*	-1.1
CCCCNC(=S)NCc1ccc2[nH]c(C)cc2c1	0.0	-7.3	-1.8	49.6*!	-1.2
Cc1ccc(C2CC(c3cccs3)=NN2C(=O)CSC2=NCCS2)cc1 (centres undefined)	4.5	1.1	6.0	-12.0	56.8*
COc1ccc(C2(c3ccc(OC)cc3)NC(=O)N(CC(=O)Nc3cc(C)ccc3OC)C2=O)cc1	12.7	56.9*	-0.5	-2.4	-2.0
NC(=O)NC(CC(=O)NCCc1ccccn1)c1ccccc1Cl (centres undefined)	12.6	53.3*	4.0	-1.1	2.1
